High-throughput results from PubChem.
CaV13 ICDI inh – Primary screen for inhibitors of IQ motif and Ca2+-dependent inactivation inhibitor domain binding in CACNA1D, Förster resonance energy transfer in living cells, … | HEK cells, CFP/YFP FRET ICDI-IQ, plate reader, 10 min; percent FRET-ratio fall versus neutral wells | inhibition, % at 12.3 µM | 340,000 tested, 0.098% active;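 active means mean replicate inhibition of at least 30% and at least 1% of replicates passing that level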
NPR1 activator – GC-A stimulated cGMP production enhancers – HEK293 GC-A cells, cGMP TR-FRET, EC30 ANP, primary screen | 0% at EC30 ANP, 100% saturating ANP | activation, % at 10 µM | 370,000 tested, 0.14% active | AID 1671463, 2021; in the data active means activation above about 40%
GC-B act – human GC-B receptor activators, primary screen, HEK293 GC-B cells, cGMP TR-FRET, EC30 CNP; 0% at EC30 CNP, 100% saturating CNP; activation, % at 10 µM; 370,000 tested, 0.11% active; AID 1920062, 2024;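 active means activation at 10 µM reaching about 35% in either raw or pattern-adjusted values, limit read from the data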
Rin1 Abl inh – inhibitors of Rin1-Abl protein binding, primary screen, biochemical, TR-FRET | 360,000 tested, 0.4% active | inhibition, % at 7.35 µM | Tyrosine-protein kinase ABL1 (Homo sapiens) + Ras and Rab interactor 1 (Homo sapiens), …; in the data active means inhibition above about 5%, passing the limit was not always enough
Rin1 Abl conf – Rin1-Abl binding inhibitor retest, confirmation, biochemical, TR-FRET | AID 602124, 2011 | purified proteins | inhibition, % at 7.35 µM | shares compounds with Rin1 Abl inh | 1,300 tested, 49% active
GFP quencher – GFP fluorescence inhibitors and quenchers, artefact control for Rin1-Abl interaction inhibitor project, biochemical; AID 602125, 2011; inhibitors/quenchers counterscreen; shares compounds with Rin1 Abl inh; 1,300 tested, 8.5% active; inhibition, % at 6.75 µM;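 further: ABL1-eGFP fusion protein alone without its partner RIN1-SBP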
GFP quench DR – GFP fluorescence inhibitors and quenchers, dose response, artefact control for Rin1-Abl interaction inhibitor project, biochemical; shares compounds with Rin1 Abl inh; GFP fluorescence interference/quenching counterscreen; IC50, µM; 230 tested, under 10 active; AID 602182, 2012; call rule not given here;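 further: ABL1-eGFP fusion protein alone without its RIN1 binding partner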
Large screens that a line does not name were inactive (follow-up assays come after a bar, where shown); ! = repeats disagree. The list is not random: actives were taken first. Their share in the collection is about 0.67%. Unless noted, no stated cut-off is given here; in the data, active means inhibition above about 6.5%; inactive means the rest.

C[C@]12CCC3[C@@H](CC[C@H]4C[C@@H](O)CC[C@]34C)C1CCC2=O (some centres undefined)	none
O=C(CN1C(=O)CN=C(c2ccccc2)c2cc(Cl)ccc21)NC1CCCCC1	none (no result: CaV13 ICDI inh, Rin1 Abl inh)
Cc1ccc2nc(-c3ccc(CN4CCC(n5nnc6ccccc65)CC4)cc3)c(-c3ccccc3)nc2c1	none (no result: Rin1 Abl inh)
CN(C)[C@@H]1C(=O)C(C(N)=O)=C(O)[C@@]2(O)C(=O)C3=C(O)c4c(O)cccc4[C@@](C)(O)[C@H]3[C@H](O)[C@@H]12	Rin1 Abl inh 15.6 | Rin1 Abl conf inactive | GFP quencher inactive
CCCCCc1cc(O)c2c3c(c(=O)oc2c1)CN(C)CC3	Rin1 Abl inh 8.0 | Rin1 Abl conf inactive | GFP quencher inactive
O=C(NC1CCCCC1)Oc1cc2oc(=O)sc2cc1Cl	Rin1 Abl inh 6.3 | Rin1 Abl conf inactive | GFP quencher inactive
CC(C)(C)OC(=O)NCCCCC(N)[P+](=O)O (centres undefined)	none (no result: CaV13 ICDI inh, Rin1 Abl inh)
Oc1ccc2c3c1O[C@H]1[C@@H](O)CC[C@@]4(O)[C@@H](C2)N(CC2CCC2)CC[C@]314	Rin1 Abl inh 11.2! | Rin1 Abl conf inactive | GFP quencher inactive
C=CCN1CC[C@]23c4c5ccc(O)c4O[C@H]2C(=O)CC[C@@]3(O)[C@H]1C5	none
Cc1nc2nc(C)n(CCN3CCOCC3)c(=O)c2c(-c2cccc([N+](=O)[O-])c2)c1C(=O)CCCCCCCCCCN1CCC(c2ccccc2)(c2ccccc2)CC1	Rin1 Abl inh 61.3 | Rin1 Abl conf 68.7 | GFP quencher inactive | GFP quench DR inactive
N=c1c2c(-c3ccccc3)c(-c3ccccc3)n(Cc3ccccc3)c2ncn1C1CCC(O)CC1 (centres undefined)	none (no result: CaV13 ICDI inh, Rin1 Abl inh)
COc1ccc2nc(NC(=O)CCc3nc(C4=CCN(C)CC4)no3)sc2c1	Rin1 Abl inh 75.2 (no result: CaV13 ICDI inh, NPR1 activator, GC-B act) | Rin1 Abl conf 80.0 | GFP quencher inactive | GFP quench DR inactive
C=CCN1CC[C@]23c4c5ccc(O)c4OC2[C@H](O)CC[C@@]3(O)[C@H]1C5 (some centres undefined)	none (no result: CaV13 ICDI inh)
S=P(c1ccccc1)(c1ccccc1)c1cnc2ccccn12	none (no result: CaV13 ICDI inh, Rin1 Abl inh)
N#CC1c2ccccc2-n2nncc2CN1C(=O)c1ccc([N+](=O)[O-])o1 (centres undefined)	none (no result: CaV13 ICDI inh, Rin1 Abl inh)
CCc1nnc(NC(=O)CCc2nc(C3=CCN(C)CC3)no2)s1	Rin1 Abl inh 63.1 | Rin1 Abl conf 62.2 | GFP quencher inactive | GFP quench DR inactive
O=C(O)CCCCC1SCC2NC(=O)NC21 (centres undefined)	Rin1 Abl inh 85.9 (no result: CaV13 ICDI inh) | Rin1 Abl conf 91.6 | GFP quencher inactive | GFP quench DR inactive
CCOCCCn1c(N)c(C(=O)Nc2sc3c(c2C(=O)OC)CCCC3)c2nc3ccccc3nc21	Rin1 Abl inh 22.1 | Rin1 Abl conf inactive | GFP quencher inactive
O=C(NCCN1CCC2(CC1)C(=O)NCN2c1ccccc1)C(c1ccccc1)c1ccccc1	none (no result: Rin1 Abl inh)
COCCCn1c(N)c(C(=O)NCCC(C)C)c2nc3ccccc3nc21	Rin1 Abl inh 22.0 | Rin1 Abl conf inactive | GFP quencher inactive
C=CCN1CCc2cccc3c2[C@H]1Cc1ccc(O)c(O)c1-3	Rin1 Abl inh 8.5 | Rin1 Abl conf 7.1 | GFP quencher 11.2
COc1ccc(C(=O)C2CCCN(Cc3cnc(C)s3)C2)c(OC)c1 (centres undefined)	Rin1 Abl inh 9.9 | Rin1 Abl conf inactive | GFP quencher inactive
Fc1ccccc1CCNCc1ccccc1	Rin1 Abl inh 8.8 | Rin1 Abl conf inactive | GFP quencher inactive
CCCCn1c(N)c(C(=O)OCCOC)c2nc3ccccc3nc21	none
O=[N+]([O-])c1ccc(NCCCN2CCOCC2)nc1	none
CCOC(=O)c1c(NC(=O)c2c(N)n(CCCOC)c3nc4ccccc4nc23)sc2c1CCCC2	none
Fc1ccc(CNCCc2ccccc2F)cc1	none
